From PubChem BioAssay AID1159580 (chemical genetic matrix, 2015)
Values joined by “and” are separate entries in the source; they are usually repeats but may differ in a detail not shown here. Equal values may be shown once. About 2,000 (36%) of roughly 5,500 compounds were called active. About 18% were inconclusive and are not listed. Cut-off read from the data, not from the text of the source: active = normalized growth mostly below about 0.91 (no sharp cut-off); inconclusive = no clear call, values can overlap the other calls; inactive = mostly above about 0.92. The list shows a part of the results.

Test: chemical genetic growth profiling, strain panel (AID 1159580);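 note: tested at 20 µM; growth read once vehicle control cultures reached saturation at 30 °C; 1 = growth at the plate median or of vehicle wells; lower values mean less growth of the strain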
Settings: S. cerevisiae deletion strains, growth OD

Measured: normalized growth

O=C(CCCN1CCC(O)(c2ccc(Cl)cc2)CC1)c1ccc(F)cc1
active: locus YAL013W, strain DEP1, stronger effect = lower value 0.797 | locus YAL021C, strain ccr4, stronger effect = lower value 0.903 | locus YAL026C, strain drs2, stronger effect = lower value 0.0861 | locus YBR009C, strain hhf1, stronger effect = lower value 0.889 | locus YBR021W, strain FUR4, stronger effect = lower value 0.535 | locus YBR231C, strain swc5, stronger effect = lower value 0.815 | locus YBR279W, strain paf1, stronger effect = lower value 0.918 | locus YCL016C, strain dcc1, stronger effect = lower value 0.902 | locus YDL035C, strain GPR1, stronger effect = lower value 0.803 | locus YDL074C, strain BRE1, stronger effect = lower value 0.739 | locus YDL192W, strain arf1, stronger effect = lower value 0.751 | locus YDR069C, strain doa4, stronger effect = lower value 0.837 | locus YDR101C, strain arx1, stronger effect = lower value 0.904 | locus YDR162C, strain NBP2, stronger effect = lower value 0.747 | locus YDR195W, strain ref2 1.46 [resistant] | locus YDR318W, strain mcm21, stronger effect = lower value 0.838 | locus YDR388W, stronger effect = lower value 0.413 | locus YDR392W, strain spt3, stronger effect = lower value 0.281 | locus YDR502C, strain sam2, stronger effect = lower value 0.814 | locus YEL003W, strain gim4, stronger effect = lower value 0.909 | locus YEL061C, strain CIN8, stronger effect = lower value 0.923 | locus YER155C, strain BEM2 (second series), stronger effect = lower value 0.42 | locus YER167W, strain BCK2, stronger effect = lower value 0.839 | locus YFR010W, strain ubp6, stronger effect = lower value 0.867 | locus YGL086W, strain mad1, stronger effect = lower value 0.837 | locus YGL248W, strain PDE1, stronger effect = lower value 0.661 | locus YGL253W, strain hxk2, stronger effect = lower value 0.859 | locus YGR135W, strain pre9, stronger effect = lower value 0.73 | locus YGR229C, strain SMI1, stronger effect = lower value 0.324 | locus YGR252W, strain gcn5, stronger effect = lower value 0.368 | locus YHR013C, strain ard1, stronger effect = lower value 0.807 | locus YHR027C, strain rpn1, stronger effect = lower value 0.899 | locus YHR142W, strain chs7, stronger effect = lower value 0.85 | locus YIL066C, strain RNR3, stronger effect = lower value 0.846 | locus YJL095W, strain BCK1 (second series), stronger effect = lower value 0.899 | locus YJL129C, strain trk1, stronger effect = lower value 0.717 | locus YJL164C, strain tpk1, stronger effect = lower value 0.907 | locus YJL187C, strain SWE1 (second series), stronger effect = lower value 0.792
0.794 (active) and 0.973 (inactive): locus YHR030C, strain SLT2, stronger effect = lower value
0.332 (active) and 0.99 (inactive): locus YJL095W, strain BCK1, stronger effect = lower value
inactive: locus YAL030W, strain snc1, stronger effect = lower value 0.991 | locus YAL040C, strain CLN3, stronger effect = lower value 1.02 | locus YBL061C, strain skt5, stronger effect = lower value 0.951 | locus YBR023C, strain chs3, stronger effect = lower value 0.919 | locus YBR171W, strain sec66, stronger effect = lower value 1.03 | locus YBR229C, strain ROT2, stronger effect = lower value 0.981 | locus YCL011C, strain gbp2, stronger effect = lower value 0.948 | locus YCL029C, strain bik1, stronger effect = lower value 0.945 | locus YCL061C, strain MRC1 (second series), stronger effect = lower value 0.979 | locus YCL061C, strain MRC1, stronger effect = lower value 1.01 | locus YCL069W, strain vba3, stronger effect = lower value 0.985 | locus YCR088W, strain abp1, stronger effect = lower value 1.03 | locus YDL005C, strain med2, stronger effect = lower value 1.03 | locus YDL040C, strain nat1, stronger effect = lower value 1.02 | locus YDL101C, strain DUN1, stronger effect = lower value 0.921 | locus YDL185W, strain tfp1, stronger effect = lower value 1.01 | locus YDR001C, strain nth1, stronger effect = lower value 1.04 | locus YDR137W, strain rgp1, stronger effect = lower value 1.04 | locus YDR150W, strain NUM1, stronger effect = lower value 0.949 | locus YDR159W, strain sac3, stronger effect = lower value 1.02 | locus YDR297W, strain sur2, stronger effect = lower value 0.972 | locus YDR334W, strain swr1, stronger effect = lower value 1.04 | locus YDR335W, strain msn5, stronger effect = lower value 0.984 | locus YDR363W, strain ESC2, stronger effect = lower value 0.886 | locus YEL037C, strain rad23, stronger effect = lower value 0.998 | locus YEL061C, strain CIN8 (second series), stronger effect = lower value 1.02 | locus YER002W, strain NOP16, stronger effect = lower value 1.01 | locus YER015W, strain faa2, stronger effect = lower value 0.987 | locus YER016W, strain bim1, stronger effect = lower value 0.943 | locus YER110C, stronger effect = lower value 0.977 | locus YER111C, strain swi4, stronger effect = lower value 1.02 | locus YER155C, strain BEM2, stronger effect = lower value 1.01 | locus YGL078C, strain dbp3, stronger effect = lower value 0.978 | locus YGL167C, strain pmr1, stronger effect = lower value 0.963 | locus YGL173C, strain kem1, stronger effect = lower value 0.951 | locus YGL227W, strain vid30, stronger effect = lower value 1.05 | locus YGL240W, strain doc1, stronger effect = lower value 0.979 | locus YGR078C, strain PAC10, stronger effect = lower value 0.855 and 0.989 | locus YHR079C, strain IRE1 (second series), stronger effect = lower value 0.928 | locus YHR079C, strain IRE1, stronger effect = lower value 0.979 | locus YHR094C, strain hxt1, stronger effect = lower value 1.03 | locus YHR129C, strain ARP1, stronger effect = lower value 0.926 | locus YHR200W, strain rpn10, stronger effect = lower value 0.98 | locus YIL073C, strain SPO22, stronger effect = lower value 1.25 | locus YIL125W, strain kgd1, stronger effect = lower value 1.02 | locus YIR030C, strain dcg1, stronger effect = lower value 0.979 | locus YJL092W, strain hpr5, stronger effect = lower value 0.986 | locus YJL115W, strain asf1, stronger effect = lower value 1.01 | locus YJL134W, strain LCB3, stronger effect = lower value 0.988 | locus YJL154C, strain vps35, stronger effect = lower value 1.03 | locus YJL166W, strain qcr8, stronger effect = lower value 0.912 | locus YJL168C, strain set2, stronger effect = lower value 0.995 | locus YJL187C, strain SWE1, stronger effect = lower value 0.989
